The panel holds about 79,000 compounds, 15% with a hit somewhere; the sample as a whole holds those more often. Cut-off read from the data, not from the text of the source: active = growth inhibition above about 70%; inactive = the rest.
Experiments:
[1] = NCI Yeast Anticancer Drug Screen. Data for the rad50 strain (AID 155);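 note: 0% = growth of vehicle-only cultures of the same strain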; conditions: S. cerevisiae rad50 strain growth inhibition; at 50.0 µM; stronger effect = higher value
Summary of the method: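 Compounds were tested on a yeast strain with an engineered DNA damage repair alteration; the reported value is growth inhibition normalised to vehicle treatment.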

[2] = NCI Yeast Anticancer Drug Screen. Data for the mec2-1 strain (AID 157); conditions: S. cerevisiae mec2-1 strain, at 50.0 µM, stronger effect = higher value
Summary of the method: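 Readout is yeast growth inhibition, normalised to vehicle-treated controls, in the mec2-1 strain exposed to compound.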

[3] = NCI Yeast Anticancer Drug Screen. Data for the sgs1 mgt1 strain (AID 161);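 note: 0% = growth of cultures given vehicle only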; conditions: S. cerevisiae sgs1 mgt1 strain, at 50.0 µM, stronger effect = higher value
Summary of the method: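 Growth of a repair-deficient yeast mutant was monitored after compound treatment and expressed as inhibition relative to vehicle-treated cultures.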

[4] = NCI Yeast Anticancer Drug Screen. Data for the cln2 rad14 strain (AID 165);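 note: 0% = growth equal to vehicle treated cultures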; conditions: S. cerevisiae cln2 rad14 strain, at 50.0 µM, stronger effect = higher value
Summary of the method: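 Relative to vehicle controls, growth inhibition of compound-treated cln2 rad14 yeast was recorded.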

[5] = NCI Yeast Anticancer Drug Screen. Data for the bub3 strain (AID 167); conditions: S. cerevisiae bub3 mutant strain, at 50.0 µM, stronger effect = higher value
Summary of the method: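 Growth of a checkpoint-deficient yeast mutant is measured after compound exposure. Values represent inhibition relative to vehicle.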

[6] = NCI Yeast Anticancer Drug Screen. Data for the mlh1 rad18 strain (AID 175); conditions: S. cerevisiae mlh1 rad18 strain growth inhibition; at 50.0 µM; stronger effect = higher value
Summary of the method: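 Test agents were incubated with a yeast strain of defined genotype (DNA damage repair defect). Inhibition of growth was derived by comparison with vehicle-exposed cultures.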

Measured: growth inhibition

Cc1[nH]c2ccccc2c1-c1cc(-c2cc(-c3c(C)[nH]c4ccccc34)nc(N)n2)nc(N)n1
inactive: [1] -12.9% | [2] 8.95% | [3] -25.8% | [4] 3.05% | [5] -11.3% | [6] -1.95%

N#Cc1ccccc1N=Nc1nc(N)c(C(N)=O)[nH]1
inactive: [1] 22.2% | [2] 13.7% | [3] 11.2% | [4] -5.05% | [5] 4.7% | [6] 10.2%

CCC(C(O)C(C)C)[N+](=O)[O-] (stereo unspecified)
inactive: [1] 14.2% | [2] 1.45% | [3] 6.35% | [4] -6.5% | [5] 0.05% | [6] 3.3%

CCCCOC(=O)c1ccc(NC(=O)Nc2c(C)cccc2C)cc1
inactive: [1] -0.65% | [2] -4.4% | [3] 27.3% | [4] -6.2% | [5] 30.9% | [6] 25%

CCOC(CN(C)C)OCC
inactive: [1] 8.6% | [2] 6.95% | [3] 4.1% | [4] -18.2% | [5] -5.8% | [6] 5.7%

COc1cc2c(cc1OC)[C@H](C)N1CCc3cc(OC)c(OC)cc3[C@@H]1C2
inactive: [1] 2.1% | [2] -29.6% | [3] 6.65% | [4] 14.3% | [5] 9.45% | [6] -37%

COc1nc(NC2OCC(O)C(O)C2O)c(C(C)=O)c(=O)n1C (stereo unspecified)
inactive: [1] 3.5% | [2] -2.65% | [3] 7.05% | [4] -0.25% | [5] -19.4% | [6] -0.7%

CN(C)CC1CC(O)C(CN(C)C)CC1O (stereo unspecified)
inactive: [1] -6.2% | [2] -13.4% | [3] -20.2% | [4] -6.15% | [5] -6.25% | [6] -8.95%

O=C1COc2ccccc2OCCOCCOc2ccccc2OC1
inactive: [1] 11.2% | [2] -2.9% | [3] -2.7% | [4] -12.2% | [5] 2.3% | [6] -14.9%

Cc1cccc(NS(=O)(=O)c2ccc3c(c2)OCCOCCOCCOCCO3)c1
inactive: [1] 1.65% | [2] -11.1% | [3] 7.05% | [4] -28% | [5] -11.4% | [6] -9.45%

CCCCNC(=O)CCC(NS(=O)(=O)c1ccc(C)cc1)C(=O)NCCCC (stereo unspecified)
inactive: [1] 5.1% | [2] 2.1% | [3] -9% | [4] 1.85% | [5] -3.1% | [6] -18.7%

Cc1cc(=O)oc2c1c(C)nn2-c1cccc(Cl)c1
inactive: [1] -14.5% | [2] -13.2% | [3] 4.05% | [4] -60.9% | [5] -5.1% | [6] -1.85%

O=c1c2cc(S(=O)(=O)Nc3ccc(Cl)cc3Cl)ccc2ncn1NS(=O)(=O)c1cccc2ccccc12
inactive: [1] 10.9% | [2] -5.4% | [3] 28.6% | [4] 18.8% | [5] 8.85% | [6] 14.9%

Nc1cc(Br)cc2c1-c1ccc(Br)cc1C2=O
inactive: [1] 15.1% | [2] -10.6% | [3] 1.35% | [4] -54.9% | [5] 5.15% | [6] 10%

Nc1cc(S(=O)(=O)O)nc(N)[n+]1[O-]
inactive: [1] 1.55% | [2] -1.8% | [3] 1.9% | [4] -36.3% | [5] -13.3% | [6] 2.8%

O=C1/C(=C/c2ccc(F)cc2)CC/C1=C\c1ccc(F)cc1
inactive: [1] -10.5% | [2] -12.1% | [3] -2.85% | [4] -2.55% | [5] -13.8% | [6] -9.3%

C#CCOC(=O)[C@@H](C)c1ccc2cc(OC)ccc2c1
inactive: [1] 11.2% | [2] 4.25% | [3] 52.3% | [4] 17.4% | [5] 36.6% | [6] 43%

CC(C)OC1(c2ccccc2)OC(c2ccccc2)=CC1=O (stereo unspecified)
inactive: [1] 5.35% | [2] -17.1% | [3] -12.1% | [4] -7.4% | [5] 14.1% | [6] -0.8%

CCCCCOC(=O)c1c(Cl)c(Cl)c(C(=O)OCCCCC)c(Cl)c1Cl
inactive: [1] -18.2% | [2] -39% | [3] 0.85% | [4] -6.85% | [5] -6.5% | [6] -9%

Nc1ccc(S(=O)(=O)c2cnc(N)s2)cc1
inactive: [1] -4% | [2] 4.25% | [3] 27.8% | [4] -3.25% | [5] -11.2% | [6] 11.4%

COCCNC(=O)C1C(=O)C(=O)N(CCOC)C1=O (stereo unspecified)
inactive: [1] -17.8% | [2] -7.65% | [3] -17.2% | [4] -4.25% | [5] -19.6% | [6] -3.5%

CCCC(NC(C)=O)C(=O)O (stereo unspecified)
inactive: [1] 8.6% | [2] 2.75% | [3] 2.8% | [4] -21.1% | [5] 1.15% | [6] 8%

O=c1[nH]c(=O)c2nc3cc(-c4ccc5nc6[nH]c(=O)[nH]c(=O)c6nc5c4)ccc3nc2[nH]1
inactive: [1] 14.2% | [2] 12.1% | [3] 12.4% | [4] 54% | [5] 2.65% | [6] 7%

CC1CCCCC12OCCO2 (stereo unspecified)
inactive: [1] -13.9% | [2] -31.4% | [3] 3.3% | [4] 1.75% | [5] -20.3% | [6] -3.75%

CC(C)c1ccc(C(=O)OCCBr)cc1
inactive: [1] 18.7% | [2] -11.4% | [3] 16.2% | [4] -3.1% | [5] 1.7% | [6] 1.25%

CC(CC(C)(C)C)C(=O)NC(N)=O (stereo unspecified)
inactive: [1] 29.3% | [2] -4.05% | [3] -7.95% | [4] -0.6% | [5] 8.65% | [6] 7.6%

O=C1CCSC(=S)N1c1ccc(F)cc1
inactive: [1] 7.15% | [2] -1.4% | [3] 2.2% | [4] -32.5% | [5] -22.9% | [6] 6.2%

C(=C\c1ccc(-c2ccccc2)cc1)/c1ccc(-c2ccccc2)cc1
inactive: [1] -16.2% | [2] -19.9% | [3] 4.4% | [4] -5.3% | [5] -16.7% | [6] -16.4%

CC1(C)C2CC[C@]3(C)C(C(=O)C=C4[C@@H]5C[C@@](C)(C(=O)O)CC[C@]5(C)CCC43C)[C@@]2(C)CC[C@@H]1OC1OC(C(=O)O)C(O)C(O)C1OC1OC(C(=O)O)C(O)C(O)C1O (stereo partly specified) (tested in a mixture with another compound)
inactive: [1] 5.65% | [2] -2.45% | [3] 2.7% | [4] -12.2% | [5] -3.55% | [6] -0.35%

CC(C)(Cc1ccccc1)NC1=NCCO1
inactive: [1] -31.9% | [2] -18.8% | [3] -17.6% | [4] -6.2% | [5] -12.2% | [6] -2.6%

CCN(CC)Cc1ncccc1O
inactive: [1] 8.5% | [2] -15.8% | [3] -22.4% | [4] -2.25% | [5] -5.8% | [6] 16.1%

Cc1noc2c1NC(=O)OCC2
inactive: [1] 2.9% | [2] 1.45% | [3] -3.85% | [4] -2% | [5] 10.6% | [6] -15.1%

NS(=O)(=O)c1cc(Br)ccc1Br
inactive: [1] 8.2% | [2] 12.9% | [3] -0.35% | [4] 39.6% | [5] 17.6% | [6] -7.65%

NC(CCC(=O)NC(CSCNC(=O)Nc1ccc(Cl)cc1)C(=O)NCC(=O)O)C(=O)O (stereo unspecified)
inactive: [1] -5.15% | [2] 4.4% | [3] -1.65% | [4] -13.7% | [5] -3.85% | [6] 15.9%

NC(CCCC(N)C(=O)c1ccccc1)C(=O)c1ccccc1 (stereo unspecified)
inactive: [1] -13.7% | [2] 2.35% | [3] -1.5% | [4] -15.5% | [5] -11.3% | [6] 3.35%

Cn1c(=O)c2cc(O)cnc2n(C)c1=O
inactive: [1] 4.8% | [2] -5.8% | [3] 0.3% | [4] -14.7% | [5] -7.35% | [6] -3%

CC(=O)OCCSc1ccc(Cl)cc1
inactive: [1] -2.4% | [2] 9.8% | [3] 6.6% | [4] -33.2% | [5] -23.3% | [6] -7.65%

COc1ccccc1C1C(C(=O)Nc2ccccc2)=C(C)NC(C)=C1C(=O)Nc1ccccc1
inactive: [1] -3.2% | [2] -21.9% | [3] -36.2% | [4] 15.1% | [5] -3.85% | [6] -11.2%

CC(CO)CCNc1ncnc2c1ncn2CCC(=O)OC(C)(C)C (stereo unspecified)
inactive: [1] -27.6% | [2] 16.4% | [3] -21.6% | [4] -20.6% | [5] -1.85% | [6] -9.65%

COc1ccc(CC(N)C(=O)NC2C(CO)OC(n3cnc4c(N)ncnc43)C2O)cc1 (stereo unspecified)
inactive: [1] 5.65% | [2] -28.6% | [3] -1.6% | [4] -74.3% | [5] -0.25% | [6] -12.8%

CC(C)c1ccc(/C=N\NC(=O)NNC(=O)c2ccccc2)cc1
inactive: [1] -3.05% | [2] -4.25% | [3] 11.6% | [4] -95.8% | [5] -2.85% | [6] -8.25%

— PubChem BioAssay (NCI)
